# Source: PubChem (National Center for Advancing Translational Sciences (NCATS))
# Sampled rows, rich in hits. Any-hit rate of the full collection: about 21%.
# Cycloheximide cs: counter-screen for Shiga toxin inhibitors: cycloheximide protein synthesis inhibition. cell reporter, cycloheximide protein synthesis inhibition counterscreen. max response, %. 300,000 compounds, 12% hits. AID 2314; in the data active = max response mostly above about 13%, no sharp cut-off; inactive = mostly below about 14%; also: read at 38.3 µM for the half of the compounds with a filed dose; 0% is about no effect
# Pf growth 48h: inhibits P. falciparum growth in the first generation, 48 h. 310,000 compounds, 5.9% hits. Potency, µM (highest dose often 28.7 µM), for inactives: at the highest dose activity change, negative = inhibition, usual class: inhibitors. P. falciparum luciferase growth in erythrocytes, 48 h; also: potency is read from the fitted curve at half-maximal effect; % is scaled to controls: 0 for no effect and ±100 for the full control effect
#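 Read-out is firefly luciferase luminescence from an integrated reporter in P. falciparum, so falling signal marks reduced parasite growth. Infected erythrocytes were at 2% hematocrit and 0.1% parasitemia (final) in Albumax-supplemented RPMI 1640.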
# NS1 inh: blocks influenza NS1 protein function; Potency, µM (highest dose often 46.1 µM), inactives show top-dose activity, positive = more growth; 270,000 compounds, 0.4% hits; calls by dose curve; also: potency is read from the fitted curve at half-maximal effect; actives are rising curves; nearly all actives have a fitted effect of over 50% in size
#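 Recovery from NS1-induced slow growth read by OD600 in budding yeast switched to galactose assay medium (pH 6.0, -URA) at 1:100 dilution. Compound 23 nl per well; the matching strain lacking NS1 serves as control.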
# Shiga toxin inh: Shiga toxin inhibition; Vero cells, Shiga toxin protein synthesis inhibition reporter; 290,000 compounds, 9.2% hits; inhibition, % at 38.7 µM; in the data active = inhibition mostly above about 28%, no sharp cut-off; inactive = mostly below about 43%; also: 0% is about no effect
# Pf growth 96h: inhibits malaria parasite growth, 96 h | P. falciparum luciferase reporter growth, 96 h | Potency, µM (titrated, usually from 28.7 µM), for inactives: at the highest dose activity change, negative = inhibition, hits mostly inhibitors | 320,000 compounds, 6.9% hits | AID 504834; also: potency is read from the fitted curve at half-maximal effect; % is scaled to controls: 0 for no effect and ±100 for the full control effect
#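 P. falciparum expressing integrated firefly luciferase grown in erythrocytes (2% hematocrit, 0.05% parasitemia final) with compounds for 96 hours at 37 C, 5% CO2. Growth inhibition read as loss of luminescence after adding luciferase detection reagent.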
# * marks the source's active call; other numbers are inactive results; i = inactive; u = inconclusive; x = no result given; + = active, no number. Unless noted, calls follow the shape of the dose curve; as a rule, active = well fitted inhibition curve with a large enough effect; inconclusive = small, poorly fitted or top-dose-only effect, or another doubt; inactive = no such curve, though single readings can be large or run the other way.
SMILES,Cycloheximide cs,Pf growth 48h,NS1 inh,Shiga toxin inh,Pf growth 96h
COc1cc(OC)c(C(=O)O/N=C(\N)c2ccccn2)cc1OC,14*,-23%,-3%,78*,1%
COc1ccc(/C=C/C(=O)c2cccc(-n3cnnn3)c2)cc1O,7,-12%,13%,-17,-22%
CCOC(=O)c1c(C)nn(Cc2ccccc2)c1N,1,-14%,-20%,7,5.2µM*
O=C(NCCO)c1ccccc1O,-7,7%,u,0,x
COc1ccc(N2CCN(C(=O)[C@@H](NC(=O)c3ccccc3Cl)C(C)C)CC2)cc1,10,u,11%,-4,u
CCc1ccc(CN(Cc2cccnc2)C(=O)/C=C/c2ccc(OC)cc2)cc1,25*,8.3µM*,11%,34*,u
C/C(CCN1CCc2nc(-c3ccccc3)c(-c3ccccc3)cc2C1)=N\OC[C@@H](C)[C@H](OCc1ccccc1)C(C)C,-2,u,0%,-13,9.3µM*
O=C1CN(S(=O)(=O)c2cc(Cl)ccc2Cl)CCN1,-3,-17%,2%,11,7%
Cc1ccc(-n2ncc3c(=O)n(CC(=O)N4CCN(c5ccccc5)CC4)cnc32)cc1C,20,0%,-2%,26,40%
Cn1nnnc1Sc1ncnc2scc(-c3ccccc3)c12,2,12µM*,-8%,4,-3%
CNC(=S)N/N=C/c1ccc(-c2cccc(C(=O)O)c2)o1,61*,199%,-4%,112*,159%
COc1ccccc1C(=O)O/N=C(\N)c1ccccn1,22*,-28%,-35%,34,i
COc1cccc(-c2ncc3ccccc3c2COC(=O)N(C)C)c1,x,-6%,x,x,u
COc1ccc(/C=N/N(Cc2ccccc2)c2ccccc2)cc1O,11,u,x,69,u
O=C(Nc1ccc(N2CCOCC2)c(Cl)c1)c1cccc(F)c1,44*,124%,-31%,119*,x
O=C(N/N=C/c1ccccc1OC(=O)N1CCOCC1)c1cccs1,35*,14%,x,47,u
COc1cc(/C=C(/Sc2nnc(-c3ccc(F)cc3)o2)C(=O)O)ccc1OC(F)F,18,-5%,x,24,2%
Cc1cccc(C(C)C)c1NC(=O)c1c(-c2ccccc2)noc1C,-3,-1%,4%,5,2%
O=C(Nc1nc2ccccc2n1CCN1CCCC1)c1ccc(Cl)cc1,16,u,-5%,78*,u
c1ccc(OCCSc2nc3ccccc3[nH]2)cc1,26*,u,-18%,21*,7.4µM*
Cc1ccc(/C=C2/SC(=O)N(CC(=O)N3CCOCC3)C2=O)s1,-5,0%,12%,27,0%
COc1ccc(CC(=O)N/N=C/c2ccc(-c3ccc(F)cc3)o2)cc1OC,-2,-19%,-15%,-2,1%
O=C(O)CC1(O)C(=O)N(Cc2ccccc2)c2ccccc21 (stereo unspecified),1,17%,4%,8,10%
O=C(Nc1ccc2c(c1)OCO2)c1ccc(=O)[nH]n1,18*,63%,4%,52*,102%
CC(=O)c1cccc(Nc2ccc(-c3ccccc3F)nn2)c1,38*,304%,x,94*,6%
SMILES,Cycloheximide cs,Pf growth 48h,NS1 inh,Shiga toxin inh,Pf growth 96h
COc1ccc(C)cc1NC(=O)CC1COc2ccccc2O1 (stereo unspecified),4,-12%,-15%,1,13%
COc1ccc(CC(=O)N/N=C/c2ccc(-c3cccc(C(=O)O)c3)o2)cc1OC,71*,48%,8%,195*,150%
Cc1csc(-c2cnn(-c3ccccc3)c2NC(=O)c2cccc(C(F)(F)F)c2)n1,-4,x,13%,-3,10µM*
O=C(CNC(=O)c1ccccc1)N/N=C/c1ccc([N+](=O)[O-])o1,10,4.7µM*,3%,1,u
C=CCn1c(SCC(=O)NC2CCCC2)nc2sc(C)cc2c1=O,x,-1%,x,x,6.6µM*
Cc1cc(C)nc(N/N=C/c2ccc3c(c2)OCCO3)n1,25*,63%,-2%,59*,48%
CCN(CC(=O)NCc1ccc(Cl)cc1)C(=O)c1cc(OC)cc(OC)c1,-1,7%,-7%,-7,33%
COc1ccccc1NC(=O)Cn1nc(Cc2cccnc2)c2ccccc2c1=O,-2,-17%,-5%,-14,-20%
Cc1ccc(NC(NC(=O)c2cccnc2)C(Cl)(Cl)Cl)cc1 (stereo unspecified),1,-22%,1%,-9,13µM*
Cc1ccc(NC(=O)/C(C#N)=C/c2ccsc2)c(C)c1,43*,u,8%,102*,u
COc1cc2c3c(c1)c(N=NC(N)=S)c(O)n3C(C)(C)C=C2C,-2,10µM*,-3%,-10,6.6µM*
Cn1c(=O)c2c(ncn2CC(=O)Nc2nc3ccc(F)cc3s2)n(C)c1=O,13*,20%,10%,31,x
CCn1cc(C(=O)NCCc2ccc(OC)cc2)c(=O)c2ccc(C)nc21,-4,-1%,12%,-6,6%
CC(=O)Nc1ccc(OC(=O)N2CCCCC2)cc1,12*,2%,4%,80,u
COc1cc2c(cc1NC(=O)C(C)Sc1nc3ccccc3n1C)oc1ccccc12 (stereo unspecified),3,12µM*,3%,-45,7.4µM*
COc1cc(OC)c(S(=O)(=O)Nc2ccccc2NC(=O)CN2CCOCC2)cc1NC(C)=O,-2,5%,3%,1,2%
COc1ccc(OC)c(-c2nn(-c3ccccc3)cc2C(=O)NCC(c2ccco2)N2CCCC2)c1 (stereo unspecified),x,9.3µM*,x,x,u
CC(=O)Nc1cccc(-c2nc3ccccc3o2)c1,28*,0%,-38%,40*,0%
Brc1cnc2nc[nH]c2c1,-1,14%,-1%,-15,19%
O=C(O)/C=C/c1ccc(S(=O)(=O)Nc2ccc(OCc3ccccc3)cc2)cc1,-6,-3%,u,28,53%
O=C(OCc1ccc(Cl)cc1Cl)c1cccnc1Cl,0,2%,-47%,10,70%
O=S(=O)(NC1C2CC3CC(C2)CC1C3)c1ccc(F)cc1 (stereo unspecified),x,-13%,x,x,u
Cc1ccccc1Nc1nc(N)nc(COC(=O)c2cccn2C)n1,36*,x,-4%,69*,59%
CCN(CC)P(=O)(Nc1ccc([N+](=O)[O-])cc1)c1c(C)nn(CCC#N)c1NC(=O)c1ccc(Cl)cc1Cl (stereo unspecified),2,7.4µM*,-8%,-5,7.4µM*
Cc1ccc(CN2CCN(Cc3cccc(-n4cccn4)c3)CC2CCO)cc1 (stereo unspecified),-3,-20%,0%,26,-33%
CN1C(=O)C(CC(=O)N2CCN(C(c3ccccc3)c3ccccc3)CC2)N(C)C1=O (stereo unspecified),0,12µM*,6%,11,u
CCCC(=O)Nc1cc(-c2nc3ncccc3o2)ccc1C,-3,u,-3%,-2,11%
COC(=O)c1sc(NC(=O)c2cc3c(s2)CCCC3)nc1C,34*,10%,-5%,26*,-2%
